# Assay results from the supplement of paper PMC4466140.
# Target: SpBzz1-D2
# Test: SPOT peptide array binding signal intensity (averaged, normalized) (arbitrary units (background-subtracted, floor 0; scale differs between SH3 domains)); higher = stronger binding of the SH3 domain to the peptide
# Method: (§1)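 GST-tagged SH3 domains from S. cerevisiae (Sc), A. gossypii (Ag), C. albicans (Ca) and S. pombe (Sp) were incubated at 10 ug/ml overnight at 4 C on cellulose SPOT membranes carrying 292 synthetic 15-mer peptides mined from the S. cerevisiae proteome (cysteines replaced by serines). Binding was detected with anti-GST antibody, HRP secondary and chemiluminescence, quantified with Genespotter, and reported as normalized spot intensities averaged over biological replicates.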
row,Binder,SPOT peptide array binding signal intensity
1,ISNFVPPNLPMRRFK,3
2,NLKKRPPTAPQRKIS,8.5

# Target: SpCyk3
# Test: as above
# Method: as §1
row,Binder,SPOT peptide array binding signal intensity
1,ISNFVPPNLPMRRFK,8
2,NLKKRPPTAPQRKIS,≤ 0

# Target: SpHof1
# Test: as above
# Method: as §1
row,Binder,SPOT peptide array binding signal intensity
1,ISNFVPPNLPMRRFK,51.8
2,NLKKRPPTAPQRKIS,192

# Target: SpHof1-2
# Test: as above
# Method: as §1
row,Binder,SPOT peptide array binding signal intensity
1,ISNFVPPNLPMRRFK,41
2,NLKKRPPTAPQRKIS,12.8

# Target: SpHof1-3
# Test: as above
# Method: as §1
row,Binder,SPOT peptide array binding signal intensity
1,ISNFVPPNLPMRRFK,22
2,NLKKRPPTAPQRKIS,77.2

# Target: SpHse1
# Test: as above
# Method: as §1
row,Binder,SPOT peptide array binding signal intensity
1,ISNFVPPNLPMRRFK,86
2,NLKKRPPTAPQRKIS,1160

# Target: SpLsb1
# Test: as above
# Method: as §1
row,Binder,SPOT peptide array binding signal intensity
1,ISNFVPPNLPMRRFK,236
2,NLKKRPPTAPQRKIS,9

# Target: SpLsb4
# Test: as above
# Method: as §1
row,Binder,SPOT peptide array binding signal intensity
1,ISNFVPPNLPMRRFK,6240
2,NLKKRPPTAPQRKIS,2350

# Target: SpMyo1
# Test: as above
# Method: as §1
row,Binder,SPOT peptide array binding signal intensity
1,ISNFVPPNLPMRRFK,31.2
2,NLKKRPPTAPQRKIS,10.2

# Target: SpNbp2
# Test: as above
# Method: as §1
row,Binder,SPOT peptide array binding signal intensity
1,ISNFVPPNLPMRRFK,13
2,NLKKRPPTAPQRKIS,303

# Target: SpPex13
# Test: as above
# Method: as §1
row,Binder,SPOT peptide array binding signal intensity
1,ISNFVPPNLPMRRFK,57.5
2,NLKKRPPTAPQRKIS,6

# Target: SpRvs167
# Test: as above
# Method: as §1
row,Binder,SPOT peptide array binding signal intensity
1,ISNFVPPNLPMRRFK,1440
2,NLKKRPPTAPQRKIS,539

# Target: SpSla1-D1-D2
# Test: as above
# Method: as §1
row,Binder,SPOT peptide array binding signal intensity
1,ISNFVPPNLPMRRFK,69
2,NLKKRPPTAPQRKIS,13

# Target: SpSla1-D3
# Test: as above
# Method: as §1
row,Binder,SPOT peptide array binding signal intensity
1,ISNFVPPNLPMRRFK,32
2,NLKKRPPTAPQRKIS,6

# Target: AgAbp1
# Test: as above
# Method: as §1
row,Binder,SPOT peptide array binding signal intensity
1,NLKKRPPTAPQRKIS,2190

# Target: AgBbc1
# Test: as above
# Method: as §1
row,Binder,SPOT peptide array binding signal intensity
1,NLKKRPPTAPQRKIS,265

# Target: AgBem1-D1
# Test: as above
# Method: as §1
row,Binder,SPOT peptide array binding signal intensity
1,NLKKRPPTAPQRKIS,28.5

# Target: AgBzz1-D1
# Test: as above
# Method: as §1
row,Binder,SPOT peptide array binding signal intensity
1,NLKKRPPTAPQRKIS,277

# Target: AgBzz1-D2
# Test: as above
# Method: as §1
row,Binder,SPOT peptide array binding signal intensity
1,NLKKRPPTAPQRKIS,199

# Target: AgCyk3
# Test: as above
# Method: as §1
row,Binder,SPOT peptide array binding signal intensity
1,NLKKRPPTAPQRKIS,≤ 0

# Target: AgFus1
# Test: as above
# Method: as §1
row,Binder,SPOT peptide array binding signal intensity
1,NLKKRPPTAPQRKIS,110

# Target: AgHof1
# Test: as above
# Method: as §1
row,Binder,SPOT peptide array binding signal intensity
1,NLKKRPPTAPQRKIS,60

# Target: AgHse1
# Test: as above
# Method: as §1
row,Binder,SPOT peptide array binding signal intensity
1,NLKKRPPTAPQRKIS,1520

# Target: AgLsb1
# Test: as above
# Method: as §1
row,Binder,SPOT peptide array binding signal intensity
1,NLKKRPPTAPQRKIS,2.25

# Target: AgLsb4
# Test: as above
# Method: as §1
row,Binder,SPOT peptide array binding signal intensity
1,NLKKRPPTAPQRKIS,109

# Target: AgMyo5
# Test: as above
# Method: as §1
row,Binder,SPOT peptide array binding signal intensity
1,NLKKRPPTAPQRKIS,≤ 0

# Target: AgNbp2
# Test: as above
# Method: as §1
row,Binder,SPOT peptide array binding signal intensity
1,NLKKRPPTAPQRKIS,245

# Target: AgRvs167
# Test: as above
# Method: as §1
row,Binder,SPOT peptide array binding signal intensity
1,NLKKRPPTAPQRKIS,13.5

# Target: AgSho1
# Test: as above
# Method: as §1
row,Binder,SPOT peptide array binding signal intensity
1,NLKKRPPTAPQRKIS,33.5

# Target: AgSla1-D1-D2
# Test: as above
# Method: as §1
row,Binder,SPOT peptide array binding signal intensity
1,NLKKRPPTAPQRKIS,370

# Target: AgSla1-D3
# Test: as above
# Method: as §1
row,Binder,SPOT peptide array binding signal intensity
1,NLKKRPPTAPQRKIS,28.2

# Target: CaAbp1-D1
# Test: as above
# Method: as §1
row,Binder,SPOT peptide array binding signal intensity
1,NLKKRPPTAPQRKIS,5270

# Target: CaAbp1-D2
# Test: as above
# Method: as §1
row,Binder,SPOT peptide array binding signal intensity
1,NLKKRPPTAPQRKIS,6470

# Target: CaBbc1
# Test: as above
# Method: as §1
row,Binder,SPOT peptide array binding signal intensity
1,NLKKRPPTAPQRKIS,646

# Target: CaBem1-D1
# Test: as above
# Method: as §1
row,Binder,SPOT peptide array binding signal intensity
1,NLKKRPPTAPQRKIS,48.5

# Target: CaBzz1-D1
# Test: as above
# Method: as §1
row,Binder,SPOT peptide array binding signal intensity
1,NLKKRPPTAPQRKIS,727

# Target: CaBzz1-D2
# Test: as above
# Method: as §1
row,Binder,SPOT peptide array binding signal intensity
1,NLKKRPPTAPQRKIS,2010

# Target: CaCyk3
# Test: as above
# Method: as §1
row,Binder,SPOT peptide array binding signal intensity
1,NLKKRPPTAPQRKIS,3

# Target: CaFus1
# Test: as above
# Method: as §1
row,Binder,SPOT peptide array binding signal intensity
1,NLKKRPPTAPQRKIS,254

# Target: CaHof1
# Test: as above
# Method: as §1
row,Binder,SPOT peptide array binding signal intensity
1,NLKKRPPTAPQRKIS,1

# Target: CaHse1
# Test: as above
# Method: as §1
row,Binder,SPOT peptide array binding signal intensity
1,NLKKRPPTAPQRKIS,34.5

# Target: CaLsb1
# Test: as above
# Method: as §1
row,Binder,SPOT peptide array binding signal intensity
1,NLKKRPPTAPQRKIS,≤ 0

# Target: CaLsb4
# Test: as above
# Method: as §1
row,Binder,SPOT peptide array binding signal intensity
1,NLKKRPPTAPQRKIS,942

# Target: CaMyo5
# Test: as above
# Method: as §1
row,Binder,SPOT peptide array binding signal intensity
1,NLKKRPPTAPQRKIS,4.5

# Target: CaNbp2
# Test: as above
# Method: as §1
row,Binder,SPOT peptide array binding signal intensity
1,NLKKRPPTAPQRKIS,764

# Target: CaRvs167
# Test: as above
# Method: as §1
row,Binder,SPOT peptide array binding signal intensity
1,NLKKRPPTAPQRKIS,32

# Target: CaRvs167-3
# Test: as above
# Method: as §1
row,Binder,SPOT peptide array binding signal intensity
1,NLKKRPPTAPQRKIS,67.8

# Target: CaSho1
# Test: as above
# Method: as §1
row,Binder,SPOT peptide array binding signal intensity
1,NLKKRPPTAPQRKIS,170

# Target: CaSla1-D1-D2
# Test: as above
# Method: as §1
row,Binder,SPOT peptide array binding signal intensity
1,NLKKRPPTAPQRKIS,1470

# Target: CaSla1-D3
# Test: as above
# Method: as §1
row,Binder,SPOT peptide array binding signal intensity
1,NLKKRPPTAPQRKIS,6.5

# Target: ScAbp1
# Test: as above
# Method: as §1
row,Binder,SPOT peptide array binding signal intensity
1,NLKKRPPTAPQRKIS,2890

# Target: ScBbc1
# Test: as above
# Method: as §1
row,Binder,SPOT peptide array binding signal intensity
1,NLKKRPPTAPQRKIS,56.8

# Target: ScBem1-D1
# Test: as above
# Method: as §1
row,Binder,SPOT peptide array binding signal intensity
1,NLKKRPPTAPQRKIS,8

# Target: ScBzz1-D1
# Test: as above
# Method: as §1
row,Binder,SPOT peptide array binding signal intensity
1,NLKKRPPTAPQRKIS,258

# Target: ScBzz1-D2
# Test: as above
# Method: as §1
row,Binder,SPOT peptide array binding signal intensity
1,NLKKRPPTAPQRKIS,34

# Target: ScCyk3
# Test: as above
# Method: as §1
row,Binder,SPOT peptide array binding signal intensity
1,NLKKRPPTAPQRKIS,13

# Target: ScFus1
# Test: as above
# Method: as §1
row,Binder,SPOT peptide array binding signal intensity
1,NLKKRPPTAPQRKIS,80

# Target: ScHof1
# Test: as above
# Method: as §1
row,Binder,SPOT peptide array binding signal intensity
1,NLKKRPPTAPQRKIS,2.75

# Target: ScHse1
# Test: as above
# Method: as §1
row,Binder,SPOT peptide array binding signal intensity
1,NLKKRPPTAPQRKIS,1640

# Target: ScLsb1
# Test: as above
# Method: as §1
row,Binder,SPOT peptide array binding signal intensity
1,NLKKRPPTAPQRKIS,32.5

# Target: ScLsb2
# Test: as above
# Method: as §1
row,Binder,SPOT peptide array binding signal intensity
1,NLKKRPPTAPQRKIS,3.5

# Target: ScLsb3
# Test: as above
# Method: as §1
row,Binder,SPOT peptide array binding signal intensity
1,NLKKRPPTAPQRKIS,2500

# Target: ScLsb4
# Test: as above
# Method: as §1
row,Binder,SPOT peptide array binding signal intensity
1,NLKKRPPTAPQRKIS,100

# Target: ScMyo3
# Test: as above
# Method: as §1
row,Binder,SPOT peptide array binding signal intensity
1,NLKKRPPTAPQRKIS,9.5

# Target: ScMyo5
# Test: as above
# Method: as §1
row,Binder,SPOT peptide array binding signal intensity
1,NLKKRPPTAPQRKIS,6.5

# Target: ScNbp2
# Test: as above
# Method: as §1
row,Binder,SPOT peptide array binding signal intensity
1,NLKKRPPTAPQRKIS,578

# Target: ScPex13
# Test: as above
# Method: as §1
row,Binder,SPOT peptide array binding signal intensity
1,NLKKRPPTAPQRKIS,1.75

# Target: ScRvs167
# Test: as above
# Method: as §1
row,Binder,SPOT peptide array binding signal intensity
1,NLKKRPPTAPQRKIS,708

# Target: ScSho1
# Test: as above
# Method: as §1
row,Binder,SPOT peptide array binding signal intensity
1,NLKKRPPTAPQRKIS,367

# Target: ScSla1-D1-D2
# Test: as above
# Method: as §1
row,Binder,SPOT peptide array binding signal intensity
1,NLKKRPPTAPQRKIS,1690

# Target: ScSla1-D3
# Test: as above
# Method: as §1
row,Binder,SPOT peptide array binding signal intensity
1,NLKKRPPTAPQRKIS,8.25

# Target: SpAbp1-D1
# Test: as above
# Method: as §1
row,Binder,SPOT peptide array binding signal intensity
1,NLKKRPPTAPQRKIS,2030

# Target: SpBbc1
# Test: as above
# Method: as §1
row,Binder,SPOT peptide array binding signal intensity
1,NLKKRPPTAPQRKIS,11

# Target: SpBzz1-D1
# Test: as above
# Method: as §1
row,Binder,SPOT peptide array binding signal intensity
1,NLKKRPPTAPQRKIS,641
